Most compounds without a hit are left out; they make up all but 9.9% or so of the library.
Tau fibril ThT = qHTS for Inhibitors of Tau Fibril Formation, Thioflavin T Binding; recombinant tau K18 P301L, heparin-induced fibrillization, ThT fluorescence; AID 1460, 2008; Microtubule-associated protein tau (Homo sapiens), P10636; Potency, µM (titrated, usually from 57.4 µM), for inactives: at the highest dose activity, negative = inhibition, actives largely listed as inhibitors; hit rate 2.1% among 270,000; active = well fitted curve in the direction sought with a large enough effect; inconclusive = small, poorly fitted or top-dose-only effect, or another doubt; inactive = no such curve, though single readings can be large; an effect the other way counts as inactive or inconclusive; note: nearly all actives have a fitted effect of over 55% in size
Target sequence (P10636 561-689 P618L limits assumed): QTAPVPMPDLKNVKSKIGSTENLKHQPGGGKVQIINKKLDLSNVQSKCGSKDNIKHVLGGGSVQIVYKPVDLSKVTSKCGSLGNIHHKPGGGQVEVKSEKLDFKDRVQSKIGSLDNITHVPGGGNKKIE
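K18 P301L tau (15 uM + 0.24 uM Alexa 594-tagged), heparin 20 uM, NaOAc pH 7, 6 h 37 C; ThT 30 uM, 1 h RT, ex 450/em 510 nm.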
HPGD inh = qHTS Assay for Inhibitors of HPGD (15-Hydroxyprostaglandin Dehydrogenase); hit rate 4.3% among 150,000; purified HPGD, NADH fluorescence kinetic, PGE2 substrate; Potency, µM, for inactives: at the top dose activity change, negative = inhibition, most hits filed as inhibitors
Target sequence (P15428 whole entry, looked up): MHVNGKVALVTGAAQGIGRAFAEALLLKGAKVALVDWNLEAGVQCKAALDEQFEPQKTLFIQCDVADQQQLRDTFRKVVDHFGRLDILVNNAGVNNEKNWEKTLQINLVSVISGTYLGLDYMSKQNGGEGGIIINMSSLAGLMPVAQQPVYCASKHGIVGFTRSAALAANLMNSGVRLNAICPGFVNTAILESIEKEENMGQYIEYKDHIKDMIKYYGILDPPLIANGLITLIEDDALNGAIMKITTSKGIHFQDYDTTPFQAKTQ
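20 nM HPGD preincubated 15 min at room temperature with compound in 50 mM Tris-HCl pH 8, 0.01% Tween 20. Started with 1 mM NAD+ and 30 uM prostaglandin E2; NADH fluorescence (360/450 nm) read 5 times over 30-s intervals, last minus first.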
Tau fluor cs = Counterscreen qHTS for Inhibitors of Tau Fibril Formation, Fluorescence Polarization; tau K18 P301L (four-repeat tau fragment) Alexa594 fluorescence, heparin fibrillization; Potency, µM (top dose mostly 57.7 µM), inactives show at the highest dose activity change, negative = decrease; hit rate 0.93% among 280,000; AID 1463, 2008; active = well fitted curve in the direction sought with a large enough effect; inconclusive = small, poorly fitted or top-dose-only effect, or another doubt; inactive = no such curve, though single readings can be large; an effect the other way counts as inactive or inconclusive; note: nearly all actives have a fitted effect of over 55% in size
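Human K18 P301L tau (15 uM unlabeled plus 0.24 uM Alexa 594-labeled, final) in 100 mM sodium acetate pH 7 was mixed with compound and 20 uM heparin and incubated 6 hr at 37 C.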
JMJD2E inh = qHTS Assay for Inhibitors of Human Jumonji Domain Containing 2E (JMJD2E) | hit rate 1.6% among 230,000 | Potency, µM (highest dose often 57.1 µM), without a hit: at the highest dose activity change, negative = inhibition, actives largely listed as inhibitors | JMJD2E catalytic domain, FDH-coupled NADH fluorescence (FDH is formaldehyde dehydrogenase);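 note: 0% = wells with enzyme and -100% = buffer wells without enzyme; nearly all actives have a fitted effect of over 50% in size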
Target sequence (B2RXH2 1-337 limits assumed): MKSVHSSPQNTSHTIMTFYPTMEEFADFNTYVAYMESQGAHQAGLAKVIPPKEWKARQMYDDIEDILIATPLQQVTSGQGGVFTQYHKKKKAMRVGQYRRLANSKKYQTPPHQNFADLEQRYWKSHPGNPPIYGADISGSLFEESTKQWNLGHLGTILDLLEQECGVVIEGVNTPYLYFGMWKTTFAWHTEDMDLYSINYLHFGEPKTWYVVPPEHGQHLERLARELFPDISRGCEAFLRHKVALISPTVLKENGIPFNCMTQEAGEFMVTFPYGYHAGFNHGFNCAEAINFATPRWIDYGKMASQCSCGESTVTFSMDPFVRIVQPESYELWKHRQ
ALDH1A1 inh = qHTS Assay for Inhibitors of Aldehyde Dehydrogenase 1 (ALDH1A1) | Aldehyde dehydrogenase 1A1 (Homo sapiens), P00352 | Purified ALDH1A1, NADH fluorescence, propionaldehyde substrate | Potency, µM (top dose mostly 75.3 µM), for inactives: at the highest dose activity, negative = inhibition, most hits filed as inhibitors | hit rate 7.3% among 220,000 | AID 1030, 2008;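 note: plate controls were no enzyme wells and a reference inhibitor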
Tau FP inhib = qHTS for Inhibitors of Tau Fibril Formation, Fluorescence Polarization; K18 P301L tau heparin fibrillization, Alexa594 FP, 6 h; hit rate 0.39% among 280,000; Potency, µM (doses to about 57.7 µM), without a hit: top-dose activity, negative = inhibition, actives largely listed as inhibitors; active = well fitted curve in the direction sought with a large enough effect; inconclusive = small, poorly fitted or top-dose-only effect, or another doubt; inactive = no such curve, though single readings can be large; an effect the other way counts as inactive or inconclusive; note: nearly all actives have a fitted effect of over 55% in size
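Read-out: fluorescence polarization of Alexa 594-labeled tau (0.24 uM), 555 nm excitation, 632 nm emission. Mixtures held 15 uM unlabeled K18 P301L, compound and 20 uM heparin, pH 7 acetate buffer, incubated 6 hr at 37 C.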
* = called active by the depositor; ? = inconclusive; nt = no result given; ! = a repeat was not active; [ ] = dose if it differs, or a comment. Unless noted, calls come from the whole dose curve; as a rule, active = well fitted inhibition curve with a large enough effect (not every such curve was filed as active); inconclusive = small, poorly fitted or top-dose-only effect, or another doubt; inactive = no such curve, though single readings can be large or run the other way. Unless noted, % is set by controls: 0 for no effect and ±100 for the full control effect; potency is the fitted concentration of half-maximal effect.

SMILES | Tau fibril ThT | HPGD inh | Tau fluor cs | JMJD2E inh | ALDH1A1 inh | Tau FP inhib
COc1cccc(-c2nnc(-c3ccccc3NC(=O)c3ccc(C(C)(C)C)cc3)o2)c1 | -9.6% | nt | -20.2% | ? | ? | ?
CCOC(=O)c1c(N)sc2c(OCC)c(Br)ccc12 | ? | -3.7% | 25.1µM*[quencher] | -4.4% | 1.1% | -1.4%
O=C(c1ccccc1Oc1ccccc1)N1CCN(c2ccccc2)CC1 | ? | -21.4% | -15.4% | 1.2% | 22.4µM* | -11.4%
COc1cc2[nH]c(=S)n(CC3CCCO3)c(=O)c2cc1OC (stereo unspecified) | -1.1% | -1.9% | -5.8% | 4.5% | 7.94µM* | -5.0%
COc1ccccc1C(=O)NC(=S)N1CCc2ccccc21 | -14.9% | nt | -3.1% | -14.8% | 14.1µM* | -0.4%
O=C(CSC1=NC2(CCCCCC2)N=C1c1ccccc1)Nc1ccc2c(c1)OCCO2 | -10.8% | -14.3% | ? | 5.7% | 22.4µM* | -12.0%
Oc1ccccc1N1CCN(C(=S)NCCc2ccccc2)CC1 | ? | -3.2% | -25.8% | -22.2% | -9.8% | 9.8%
COC(=O)c1cc(NC(=O)Nc2cccc(Cl)c2)ccc1Cl | ? | -14.9% | 7.94µM*[quencher] | -1.3% | -2.2% | 7.94µM*
Cc1ccccc1C(=O)O/N=C(\N)c1cccc([N+](=O)[O-])c1 | -1.2% | 2.82µM* | -10.7% | 9.5% | ? | 1.9%
O=[N+]([O-])c1cc(Cl)cc(/C=N/Nc2nc3ccccc3s2)c1O | 11.2µM* | nt | 25.1µM*[quencher] | ? | -5.7% | -2.7%
Cc1ccc(Cn2nc(C)c(NC(=O)C3(C)CC3(Br)Br)c2C)cc1 (stereo unspecified) | -5.4% | -9.2% | 1.8% | 3.6% | 2.2% | 8.0%
O=C(NNc1c(Cl)cc(Cl)cc1Cl)C1CCC1 | 2.9% | 31.6µM* | -0.3% | -0.1% | 16.5% | 5.9%
CCOc1cc(C)c(C(C)C)cc1S(=O)(=O)NCc1ccccn1 | 4.3% | 1.8% | 0.8% | 7.6% | 14.1µM* | 4.6%
O=[N+]([O-])c1cc(/C=N/O)ccc1Sc1ccccc1 | ? | 25.1µM* | ? | 4.2% | ? | -4.7%
O=C(CSc1nnc(NC(=O)c2ccccc2Cl)s1)Nc1ccc2c(c1)oc1ccccc12 | 8.6% | -6.1% | ? | 15.3% | 17.8µM* | -16.7%
O=C(Nc1ccccc1)N1CCCC2(CCN(S(=O)(=O)c3ccccc3)CC2)C1 | nt | -1.2% | nt | nt | ? | nt
Cc1onc(-c2c(F)cccc2Cl)c1C(=O)NC(=S)NCc1cccnc1 | 5.1% | -0.8% | -1.8% | 8.8% | ? | -5.7%
C=CCc1cccc(/C=N/NC(=O)C(C)Nc2cccc(C)c2)c1O (stereo unspecified) | -9.3% | nt | ? | 20µM* | -1.1% | 2.9%
CC(C)(C)C(=O)CC1(O)C(=O)N(Cc2ccccc2)c2ccccc21 (stereo unspecified) | -4.6% | 0.9% | -14.5% | 3.7% | 7.08µM* | -3.3%
CC(C)(C)c1ccc(OCCOCCn2c(-c3ccc(Cl)cc3)nc3ccccc3c2=O)cc1 | -3.3% | nt | 3.8% | nt | nt | ?
BrC(/C=N/Nc1nc(N2CCOCC2)nc(N2CCOCC2)n1)=C/c1ccccc1 | ? | 15.8µM* | -12.4% | -4.6% | ? | -1.0%
Cc1ccc(-n2c(N)c(C(N)=O)sc2=S)c(C)c1 | -8.2% | nt | -14.2% | 4.6% | 7.5% | 2.9%
CCOC(=O)COc1ccc(/C=C/[N+](=O)[O-])c(OCC(=O)OCC)c1 | ? | ? | 6.7% | 5.2% | ? | 9.1%
O=c1[nH]ncn1-c1ccccc1C(F)(F)F | -6.6% | -6.5% | -4.3% | 4.3% | 0.6% | -0.2%
O=C(NCc1ccccc1)c1cccc(COc2ccccc2Cl)c1 | -15.1% | ? | ? | 1.6% | 3.0% | -4.7%
SMILES | Tau fibril ThT | HPGD inh | Tau fluor cs | JMJD2E inh | ALDH1A1 inh | Tau FP inhib
CC(=O)[C@]1(O)Cc2c(O)c3c(c(O)c2[C@@H](O[C@H]2C[C@H](N)[C@H](O)[C@H](C)O2)C1)C(=O)c1c(O)cccc1C3=O | 4.47µM* | -2.9% | ? | nt | -4.4% | 25.1µM*
Cc1ccc(CN2CCC(CNc3ncnc4onc(-c5ccc(F)cc5)c34)CC2)cc1 | 10.0% | nt | -8.0% | nt | nt | -3.5%
COc1ccc(Oc2ncnc3c2ncn3Cc2ccccc2)cc1 | -5.3% | 8.91µM* | -6.5% | 5.1% | -5.7% | 4.4%
O=C(c1cc(-c2cccc(Cl)c2)on1)N1CCCCC1 | -11.7% | nt | -19.9% | nt | nt | 1.1%
Cc1ccc(C)c(N2CCN(S(=O)(=O)c3ccc(F)c(C(=O)Nc4ccc(Cl)cc4Cl)c3)CC2)c1 | -2.8% | nt | -8.2% | nt | nt | ?
Cc1nn(CC(=O)Nc2cccnc2)c(=O)c2ccccc12 | 1.2% | nt | 0.9% | -4.1% | 5.3% | -4.5%
COc1cccc(-c2nc(SCC(=O)NC3CCCC3)c(-c3ccc(C)cc3)[nH]2)c1 | -16.3% | nt | 11.2µM*[quencher] | nt | nt | ?
Cc1c(C(=O)N(C)C2CCCCC2)sc2nc3ccc(N)cc3n12 | ? | 8.91µM* | ? | nt | ? | ?
COc1cc(/C=C(/C(=O)c2cccs2)c2nc3ccccc3[nH]2)cc(OC)c1O | 14.1µM* | ? | ? | ? | ? | -2.2%
O=C(O)/C=C\C(=O)Nc1cc(O)ccc1[N+](=O)[O-] | nt | nt | -15.1% | 0.0% | nt | -0.1%
C=C(C)COc1ccc(-c2nc(N)nc(C)c2-c2ccc(OC)cc2)c(O)c1 | ? | -25.2% | ? | -7.2% | ? | 2.4%
c1ccc(N2CCN(CCc3nnc4n3CCCCC4)CC2)cc1 | 2.9% | -4.7% | 6.6% | -3.5% | -10.3% | 2.1%
Cc1cc(C)c(C)c(S(=O)(=O)NCCC(=O)O)c1C | nt | -1.4% | nt | nt | 11.1% | nt
CCOC(=O)C1C(C(=O)OC)=C(CC(C)C)c2ccccc2N1S(=O)(=O)C(F)(F)F (stereo unspecified) | -15.2% | -8.3% | -21.0% | nt | 2.0% | -6.6%
O=C(/C=C/c1ccco1)Oc1cc(Br)cc(/C=N/NC(=O)c2ccccc2O)c1 | ? | ? | ? | 25.1µM* | 2.4% | -1.0%
CCn1cc(C(=O)NCc2ccc(F)cc2)c(=O)c2cc(S(=O)(=O)N(C)C)ccc21 | -4.8% | nt | -22.6% | nt | nt | -2.1%
CCCCN(CCCC)S(=O)(=O)c1ccc(NS(=O)(=O)c2ccc(NC(C)=O)cc2)cc1 | ? | -4.5% | ? | -8.9% | -12.2% | 22.4µM*

Compound activity: PubChem BioAssay, National Center for Advancing Translational Sciences (NCATS)
